Measurements reported in PubChem BioAssay AID778 (Sanford-Burnham Center for Chemical Genomics, 2007).
About 20,000 (21%) of roughly 96,000 compounds were called active. The list is a sample of the results. Values without a mark were called inactive.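 How the source made its calls: active means CYP2C19 inhibition above a set limit at 5 µM in the primary screen (cut at about 50% in these data); inactive means the rest.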

The compounds below were run against Cytochrome P450 2C19 (Homo sapiens) (UniProt P33261) (assay: blockers of cytochrome P450 2C19 activity – biochemical, luminescence, ADME assay, primary screen (AID 778;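 further: plate controls were negative control wells for no effect and 2.5 mM tranylcypromine positive control for full effect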)). Settings: CYP2C19 Supersomes, luciferin-H EGE luminescence, 30 min; at 5 µM; active compounds read high.
Chain of Cytochrome P450 2C19 (Homo sapiens) (P33261 whole entry, looked up): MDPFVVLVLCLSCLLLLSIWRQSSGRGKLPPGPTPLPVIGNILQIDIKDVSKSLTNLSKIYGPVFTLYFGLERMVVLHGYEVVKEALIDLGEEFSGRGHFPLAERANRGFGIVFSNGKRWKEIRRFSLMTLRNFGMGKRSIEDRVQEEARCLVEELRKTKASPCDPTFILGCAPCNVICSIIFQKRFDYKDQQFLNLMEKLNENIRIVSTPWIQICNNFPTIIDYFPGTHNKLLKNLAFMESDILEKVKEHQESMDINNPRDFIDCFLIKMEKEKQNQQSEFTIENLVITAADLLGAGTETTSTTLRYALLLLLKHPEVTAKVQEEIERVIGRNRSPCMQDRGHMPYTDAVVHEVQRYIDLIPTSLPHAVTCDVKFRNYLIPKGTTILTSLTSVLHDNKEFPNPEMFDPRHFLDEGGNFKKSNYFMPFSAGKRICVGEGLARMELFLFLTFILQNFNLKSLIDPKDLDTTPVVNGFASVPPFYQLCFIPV
CC(=O)c1ccc(Oc2cc(C)nc(-n3nc(C)cc3C)n2)cc1 gave an inhibition of -5.5%.
CCOc1nc(-c2ccc(OC)cc2)ccc1-c1noc(-c2cc(OC)c(OC)c(OC)c2)n1 was tested, and the inhibition was 8%.
In the case of CCN(CC)S(=O)(=O)N1CCC(C(=O)NC(C)CCc2ccccc2)CC1 (stereo unspecified), the inhibition is reported as -8.4%.
In the case of CCCCNC(=O)CCNC(=O)c1ccc(C(C)(C)C)cc1, the inhibition is reported as 31.5%.
Compound CS(=O)(=O)c1sc2nc(-c3ccccc3)cc(-c3ccccc3)c2c1N has an inhibition of -2.6%.
With O=C(Nc1ccc(S(=O)(=O)N2CCCCC2)cc1)c1cnccn1 the inhibition was 9.9%.
In the case of S=C(NCc1ccc(Cl)cc1)NC12CC3CC(CC(C3)C1)C2, the inhibition is reported as 47.3%.
For CCOC(=O)CSc1nnc(-c2cccc(Br)c2)o1, the inhibition was 28.9%.
With CS(=O)(=O)N(CC(=O)Nc1ccc(Cl)c(Cl)c1)C1CCCCC1 the inhibition was 60.7% (active).
Compound COCCNC(=O)C(c1ccc(C)o1)N(Cc1ccccc1)C(=O)Cn1nnc2ccccc21 (stereo unspecified) has an inhibition of 29.3%.
With CC1=C(C(=O)OCc2ccccc2)C(c2ccco2)n2ncnc2N1 (stereo unspecified) the inhibition was 90.2% (active).
For NC(=O)C1(N2CCCCC2)CCN(C(=O)c2ccc(C#Cc3ccccc3)o2)CC1, the inhibition was 71% (active).
CCCCCCC(=O)N(O)C1CC(=O)N(c2ccccc2)C1=O (stereo unspecified) was tested, and the inhibition was 27.1%.
CCCNC(=O)NCc1ccc(N2CCCC2=O)cc1 was tested, and the inhibition was 3.6%.
In the case of O=C(CCCN1C(=O)c2cccc3cccc(c23)C1=O)N1CCN(Cc2ccc3c(c2)OCO3)CC1, the inhibition is reported as 78.8% (active).
For O=C(Cn1cc(C(=O)c2cccs2)c2ccccc21)NCc1cccs1, the inhibition was 91.3% (active).
COc1ccc(C(=O)NNC(=O)c2cnccn2)cc1[N+](=O)[O-] showed an inhibition of 11.1%.
Compound CC(=O)Nc1cccc(-c2csc(Nc3cccc(C)n3)n2)c1 has an inhibition of 5.7%.
Cc1ccc(/C=N\n2c(-c3ccccc3)n[nH]c2=S)s1 was tested, and the inhibition was 4.8%.
CC1CCc2c(sc3nc4n(c(=O)c23)CCS4)C1 (stereo unspecified) showed an inhibition of -6.7%.
Work on CN1CCN(c2ccc([N+](=O)[O-])c(Sc3nc4ccccc4[nH]3)c2)CC1 yielded an inhibition of 33.8%.
In the case of O=C(Nc1ccn(Cc2ccccc2F)n1)c1ccc(COc2ccc(Cl)cc2Cl)o1, the inhibition is reported as 57.8% (active).
Cc1ccc(N(NC(=O)C(C)(C)O)C(=O)c2ccccc2)cc1C was tested, and the inhibition was 14.9%.
Compound Cc1cccc(C(=O)Nc2ccc(C(=O)/C=C/c3cccs3)cc2)c1 has an inhibition of -1.9%.
COc1ccc(CCn2c(NCCCN3CCOCC3)nc3c2c(=O)[nH]c(=O)n3C)cc1 showed an inhibition of 25.2%.
Work on O=C(Cn1c(=O)sc2ccccc21)Nc1ccc2c(c1)OCCO2 yielded an inhibition of 7.6%.
With CCOc1cc(C2C(C(=O)OC)=CN(C3CCCC3)C=C2C(=O)OC)cc(Br)c1O the inhibition was -1.9%.
With COc1ccccc1-c1cc(C(=O)NCCCn2ccnc2)no1 the inhibition was 78.5% (active).
For COc1cc(C(=O)N(Cc2ccc(N(C)C)cc2)C2CCS(=O)(=O)C2)cc(OC)c1OC (stereo unspecified), the inhibition was 19%.
For COc1ccc(-c2csc(N3CCN(Cc4ccc5c(c4)OCO5)CC3)n2)cc1, the inhibition was -20.9%.
O=C(CSc1ncn[nH]1)Nc1ccnc2ccccc12 gave an inhibition of 27.1%.
In the case of COc1ccccc1NC1=NC2(CCCC2)N=C(N)N1, the inhibition is reported as -6%.
For CC(C)C(=O)OCC(=O)Nc1ccc2c(c1)CCC2, the inhibition was 16.8%.
Compound O=C(CSc1nnc(Cn2cnc3ccccc32)o1)c1ccccc1 has an inhibition of 6.9%.
In the case of c1csc(-c2cn3c(n2)SCC3)c1, the inhibition is reported as -13.7%.
With COc1ccc(Nc2cc(C)nc(-n3nc(C)cc3C)n2)cc1 the inhibition was 46%.
Compound Cc1noc(C)c1C(=O)N1CCOCC1 has an inhibition of -2.1%.
With O=C1CC(Cc2ccccc2)C(=O)N1c1ccc(Cl)cn1 (stereo unspecified) the inhibition was 59.4% (active).
In the case of O=S(=O)(NC1CCCCC1)c1ccc(F)c2ccccc12, the inhibition is reported as 26.5%.
For CCCC(C(=O)NCc1ccco1)N(C(=O)CNS(=O)(=O)c1ccccc1)C1CCCC1 (stereo unspecified), the inhibition was 78.3% (active).
Compound CS(=O)(=O)NCc1ccc(C(=O)NCc2ccccc2)cc1 has an inhibition of -8.4%.
For Cc1ccc2[nH]c(=O)c(-c3nc4c(C)cccn4c3NCc3ccco3)cc2c1, the inhibition was -0.9%.
In the case of COc1ccc(-c2cc(C(=O)n3cnc4ccccc43)c3ccccc3n2)cc1, the inhibition is reported as 74.8% (active).
With C[C@H](NC(=O)OC(C)(C)C)c1nnc(SCC(N)=O)o1 the inhibition was 49.9%.
Compound COC(=O)c1ccc(/C=N\n2c(C)nnc2C)cc1 has an inhibition of 8.4%.
For CCOC(=O)C1C(=O)OC2(CCCC2)C1C(=O)OCC (stereo unspecified), the inhibition was 23.9%.
Compound O=C(NCc1ccc2c(c1)OCO2)C12CC3CC(CC(C3)C1)C2 has an inhibition of 26.4%.
Compound CC(O)CN(Cc1ccc(Cl)cc1)CC(C)O (stereo unspecified) has an inhibition of -2.3%.
C=CCC(NCc1ccco1)c1ccc(OC)cc1 (stereo unspecified) gave an inhibition of -0.2%.
In the case of COc1ccc(Nc2nc(=O)[nH]nc2C)cc1, the inhibition is reported as 5%.
For COc1ccccc1C(=O)C(O)c1ccccc1OC (stereo unspecified), the inhibition was 55.8% (active).
For Cc1nn(Cc2ccc(Cl)c(Cl)c2)c(C)c1NC(=O)c1cc(C2CC2)on1, the inhibition was 95% (active).
Cc1ccc(S(=O)(=O)NCC(=O)N(CC(=O)NC2CCCCC2)Cc2ccco2)cc1 gave an inhibition of 15.5%.
With COc1ccc(C(=O)Nc2ncc3c(n2)-c2ccccc2CC3)cc1 the inhibition was 5.2%.
O=C(O)CCC(=O)NCc1ccc(C(=O)O)cc1 was tested, and the inhibition was 3.2%.
With CCCn1c(C)cc(C(=O)COC(=O)c2c(C)nn(-c3ccccc3)c2C)c1C the inhibition was 88.6% (active).
In the case of O=C(CSc1nc2ccccc2o1)N1CCN(c2ccccc2)CC1, the inhibition is reported as 55.6% (active).
For O=C(OC1CCOC1=O)c1ccc(-c2nc3ccccc3s2)s1 (stereo unspecified), the inhibition was 11.3%.
Work on COc1ccc(N2C(=O)C3CCCN3C2c2cccs2)cc1 (stereo unspecified) yielded an inhibition of 29.5%.
Compound Cn1c(SCc2c(F)cccc2Cl)nnc1-c1cnccn1 has an inhibition of 25.9%.
COc1ccc(-c2csc3nc(-c4ccccc4F)oc(=O)c23)cc1OC was tested, and the inhibition was 25.3%.
CN(c1ccccc1)c1ccc(/C=c2\s/c(=C(/C#N)C(=O)C(C)(C)C)n(Cc3ccco3)c2=O)cc1 gave an inhibition of 5.4%.
Work on CCOC(=O)C1CCN(C(=O)c2oc3ccc(S(=O)(=O)N4CCCCCC4)cc3c2C)CC1 yielded an inhibition of 40.4%.
With CCOC(=O)NCc1ccc2c(c1)OCO2 the inhibition was 48.5%.
CCOC(=O)c1cnc(-c2ccccc2)nc1Oc1ccc(C)cc1 showed an inhibition of 35.2%.
Cc1c(C(=O)N2CC(C)OC(C)C2)sc2nc(-c3ccccc3)cn12 (stereo unspecified) gave an inhibition of 3.7%.
Cc1cc(O)ccc1-c1cnc2ccccc2n1 was tested, and the inhibition was 60.7% (active).
Compound COc1ccc(-c2nnc(SCC(=O)c3cccs3)o2)c(OC)c1 has an inhibition of 14.1%.
CC(C)C(c1nnnn1C1CCCC1)N1CCN(c2ccccc2F)CC1 (stereo unspecified) was tested, and the inhibition was 8%.
In the case of CCC(c1nnnn1Cc1ccco1)N(CCc1ccccc1)Cc1cc2ccc(OC)cc2[nH]c1=O (stereo unspecified), the inhibition is reported as 92.2% (active).
CCn1cc(C(=O)NCc2ccc3c(c2)OCO3)c2cc(OC)c(OC)cc2c1=O showed an inhibition of 15.2%.
With Cc1cccc(N2C(=O)C3C(c4ccccc4)OC4(C(=O)c5ccccc5C4=O)C3C2=O)c1 (stereo unspecified) the inhibition was -10.6%.
For COC(=O)CCNc1ccc2c(c1)OCCO2, the inhibition was 24.9%.
Cc1cccc(-n2ncc(C#N)c2-n2cccc2)c1 was tested, and the inhibition was 21.9%.
Work on CCOC(=O)c1cnc(SC)nc1Sc1ccc(Cl)cc1Cl yielded an inhibition of 25.2%.
With CC(=O)c1c(N2CCOCC2)nc(=S)n(Cc2ccccc2)c1C the inhibition was 12.8%.
Cn1cc(S(=O)(=O)N2CCN(c3ccc(F)cc3)CC2)c(=O)n(C)c1=O was tested, and the inhibition was 26.4%.
In the case of COc1ccccc1NC(=O)CSc1nc2sc(C)c(C)c2c(=O)n1Cc1ccco1, the inhibition is reported as 92.9% (active).
Compound O=C(O)C1OC(C(=O)O)C2C1C(F)(F)C2(F)F (stereo unspecified) has an inhibition of -0.7%.
Cc1ccc(C(c2nnnn2CS(=O)(=O)c2ccc(C)cc2)N2CCC(C(N)=O)CC2)cc1 (stereo unspecified) showed an inhibition of 0.4%.
Work on CN(C)S(=O)(=O)c1ccc(NC(=O)COC(=O)c2n[nH]c3ccccc23)cc1 yielded an inhibition of -17.2%.
In the case of Cc1ccn(C(CC(=O)c2ccc(Br)cc2)C(=O)O)n1 (stereo unspecified), the inhibition is reported as -25.7%.
Work on O=C(Nc1ccccc1)c1ccc2nsnc2c1 yielded an inhibition of 18.4%.
Work on Cc1ccccc1-c1ccc(Nc2ccc(C(=O)N3CCOCC3)cc2)nn1 yielded an inhibition of 34.2%.
In the case of O=[N+]([O-])c1ccc(Oc2ccc(F)cc2Br)c2ccncc12, the inhibition is reported as 31%.
Compound COCc1[nH]nc2c1C(C1C=CCCC1)C(C#N)=C(N)O2 (stereo unspecified) has an inhibition of 17.2%.
Cc1ccc(-c2c3c(=O)n(C)c(=O)n(C)c3cn2-n2cnnc2)cc1 was tested, and the inhibition was -18.4%.
O=C(OCc1cc2ccccc2[nH]c1=O)c1cccnc1 showed an inhibition of 25.1%.
In the case of CCOC(=O)N1CCN(C(=O)c2ccc(S(=O)(=O)c3ccc(C)cc3)c(NC(C)=O)c2)CC1, the inhibition is reported as 5.6%.
Compound O=C(O)c1cc2ccccc2c(=O)s1 has an inhibition of 15.6%.
In the case of CCOC(=O)N1CCN(C(c2cccnc2)c2ccc3cccnc3c2O)CC1 (stereo unspecified), the inhibition is reported as 48%.
In the case of CC1(C)Cc2c(C#N)c(SCc3nc4ccccc4[nH]3)nc(N3CCOCC3)c2CO1, the inhibition is reported as 80.5% (active).
In the case of S=c1[nH]nc(CSCc2ccc(Cl)cc2Cl)n1-c1ccccc1, the inhibition is reported as 64.8% (active).
With Oc1c(C(c2ccco2)N2CCC3(CC2)OCCO3)sc2ncnn12 (stereo unspecified) the inhibition was 68.4% (active).
CCOc1cccc(NC(=O)CC#N)c1 showed an inhibition of -5.8%.
With COc1cccc(OC)c1OCCN1CCN(C(=O)c2ccco2)CC1 the inhibition was 21%.
